Molecules are shown by their SMILES. “And” between values parts separate entries of the source, which are not always exact repeats. Equal entries are not always repeated. In all, about 16,000 compounds went through this assay and about 5,700 (36%) were called active. Another 24% or so got no clear call; they are omitted. Calls follow the shape of the dose curve; as a rule, active = well fitted curve in the direction sought with a large enough effect; inconclusive = small, poorly fitted or top-dose-only effect, or effect the other way; inactive = no such curve, though single readings can be large or run the other way. The list shows a part of the results.
% is scaled to controls: 0 for no effect and ±100 for the full control effect.

Chain of Cytochrome P450 1A2 (Homo sapiens) (P05177 whole entry, looked up): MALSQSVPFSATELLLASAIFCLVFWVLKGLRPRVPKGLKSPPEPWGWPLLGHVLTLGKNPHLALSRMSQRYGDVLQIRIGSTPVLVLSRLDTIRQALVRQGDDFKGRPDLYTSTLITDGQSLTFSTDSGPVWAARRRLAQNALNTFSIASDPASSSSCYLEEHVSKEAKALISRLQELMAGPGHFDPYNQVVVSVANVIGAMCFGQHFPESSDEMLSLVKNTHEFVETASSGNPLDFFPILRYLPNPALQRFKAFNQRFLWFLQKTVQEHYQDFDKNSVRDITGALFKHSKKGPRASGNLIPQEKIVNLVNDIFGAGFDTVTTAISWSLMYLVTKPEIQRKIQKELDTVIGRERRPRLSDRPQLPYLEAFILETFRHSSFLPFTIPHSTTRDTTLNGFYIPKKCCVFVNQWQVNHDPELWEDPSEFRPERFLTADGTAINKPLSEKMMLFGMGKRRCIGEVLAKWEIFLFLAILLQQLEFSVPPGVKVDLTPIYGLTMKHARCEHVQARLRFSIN

This assay has as its target Cytochrome P450 1A2 (Homo sapiens) (UniProt P05177). The experiment in a line: Cytochrome panel assay with activity outcomes. Particulars: recombinant CYP, pro-luciferin dealkylation, luminescence, p450-cyp1a2; series mostly up to 57.1 µM.
For `CCOc1ccc2ccccc2c1C(=O)N[C@@H]1C(=O)N2[C@@H]1SC(C)(C)[C@@H]2C(=O)O`, the AC50 entry was “inactive”.

Take `Cc1[nH]c(=O)c(C(=O)/C=C/c2ccccc2F)c2c1CCCC2`: the half-maximal activity concentration (AC50) was 11.2 µM (active).

On to `CC1=C(C(N)=O)C(c2ccccc2)n2nc(-c3ccncc3)nc2N1` (stereo not drawn), for which the AC50 is 14.1 µM (active).

Turning to `CCn1c(SCc2ccc(C(=O)Nc3nccs3)cc2)nnc1-c1ccc(NC(C)=O)cc1`, the AC50 was 12.6 µM (active).

For the molecule `CCn1c(=O)cc(SCC(=O)N2CCN(C(=O)c3ccco3)CC2)c2ccccc21`, the AC50 entry was “inactive”.

For the molecule `Cc1n[nH]c(=O)nc1NCc1ccccc1Cl`, the AC50 entry is “inactive”.

As for `OCCN1CCN(c2nc(N3CCCCC3)nc(N3CCCCC3)n2)CC1`, the AC50 result was “inactive”.

As for `c1ccc(-c2nnc(SCc3nc4ccccc4[nH]3)n2Cc2ccco2)cc1`, the AC50 is 14.1 µM (active).

Turning to `COCCn1c(=O)c(-c2ccc(F)cc2)nc2cnc(Oc3ccccc3)nc21`, the AC50 is 0.794 µM (active).

As for `CN(C)CC(O)COc1ccc(C(C)(C)c2ccc(OCC(O)CN(C)C)cc2)cc1` (stereo not drawn), the AC50 entry was “inactive”.

`O=C1C[C@@H](O)[C@@H](O)[C@H]2[C@@H]3C(=O)N(C4CCCCC4)C(=O)[C@@H]3CC[C@H]12`: the activity, negative = inhibition is 4% [at 11.4 µM] (inactive) and -9.85% [at 11.4 µM] (inactive) and 5.4% [at 11.4 µM] (inactive).

With `O=C(O)c1cc(=O)cc(C(=O)O)[nH]1`, the AC50 entry was “inactive”.

With `COc1cccc(-c2ccc3ncnc(NCc4cccs4)c3c2)c1`, the AC50 was 0.501 µM (active).

`Cn1c(Sc2ccc(-c3cccnc3)n2C)ccc1-c1cccnc1`: the AC50 was 0.398 µM (active).

On to `CCCCCCCCCCCCCCSCC(=O)O`, for which the AC50 result was “inactive”.

`Nc1ncnc2nc(N3CCN(CCO)CC3)[nH]c12`: the activity, negative = inhibition was -1.17% [at 2.29 µM] (inactive).

`N[C@H](CCCC(=O)O)C(=O)O`: the AC50 result was “inactive”.

Take `CCCOc1ccc(C(=O)NC(=S)Nc2nc3ccc(C)cc3s2)cc1`: the AC50 entry is “inactive”.

Turning to `O=c1cnc2cnc(N3CCOCC3)nc2n1C[C@H]1CCCO1`, the AC50 was 10 µM (active).

Take `CN(C)c1ncc2nc(-c3cc(F)cc(F)c3)c(=O)n(CCc3ccccc3)c2n1`: the AC50 entry is “inactive”.

Take `Cc1cc2ccccn2c1C(=O)c1ccc(Cl)cc1`: the AC50 was 3.16 µM (active).

Take `COC(=O)c1cc(NC(=O)CC2NC3CCCCC3NC2=O)cc(C(=O)OC)c1` (stereo not drawn): the AC50 result is “inactive”.

Take `CCSc1nnc(-c2ccc(Cl)cc2)c2ccccc12`: the AC50 is 7.08 µM (active).

In the case of `COc1ccc(OC[C@@H](CO)OC)cc1`, the activity, negative = inhibition was -13.3% [at 11.4 µM] (inactive).

On to `COCCCNC(=O)C1C2C=CC3(CN(Cc4ccc(C)cc4)C(=O)C13)O2` (stereo not drawn), for which the AC50 entry is “inactive”.

As to `Cc1ccccc1-c1cncnc1NCc1ccccc1`, the half-maximal activity concentration (AC50) was 12.6 µM (active).

With `CC(=O)NCCNc1nc(-c2ccccc2C)nc2ccccc12`, the AC50 was 6.31 µM (active).

As for `Cc1cc(C)n2nc(-c3sccc3-n3cccc3)cc2n1`, the AC50 was 5.01 µM (active).

In the case of `CS(=O)(=O)N(CC(=O)Nc1c(F)cccc1F)c1ccc(C23CC4CC(CC(C4)C2)C3)cc1`, the AC50 entry is “inactive”.

For `CC(C)CCn1nnnc1C(c1ccc(F)cc1)N1CCN(C(=O)c2ccco2)CC1` (stereo not drawn), the AC50 result is “inactive”.

For `Cc1ccc(C)c(NC(=O)C2CC3c4ccccc4C2c2ccccc23)c1` (stereo not drawn), the AC50 entry is “inactive”.

For `C/C(=N/NC(=O)Cc1cccn1C)c1ccccc1`, the AC50 is 20 µM (active).

Consider `CC12CCC(C(=O)Nc3ncc([N+](=O)[O-])s3)(OC1=O)C2(C)C` (stereo not drawn), for which the AC50 result is “inactive”.

For `O=C1c2ccccc2C2=Nc3ccccc3SC(c3ccccc3F)C12` (stereo not drawn), the AC50 was 1.41 µM (active).

`O=c1cnc2cnc(Oc3cccc(Cl)c3)nc2n1C1CC1`: the AC50 was 2.51 µM (active).

As to `O=C(Nc1cccc2ccccc12)/C(=C/c1ccc([N+](=O)[O-])cc1)NC(=O)c1ccccc1`, the AC50 is 3.16 µM (active).

Consider `Cc1cccc(C)c1NC(=O)N1CCC(N2CCCCC2)CC1`, for which the AC50 entry was “inactive”.

Consider `CN1CCN(CC(=O)N2c3ccccc3Sc3cc4ccccc4cc32)CC1`, for which the activity, negative = inhibition is -21.6% [at 2.29 µM] (inactive).

Turning to `Cc1ccc2nc(SCC(=O)c3ccc4c(c3)OCO4)[nH]c2c1`, the AC50 is 1 µM (active).

Regarding `O=[N+]([O-])c1ccc([C@@H](Nc2ccccc2)c2ccc3cccnc3c2O)cc1`, the activity, negative = inhibition is -21.3% [at 2.29 µM] (inactive).

Regarding `CN(N=O)C(=O)N[C@H]1[C@@H](O)[C@H](O)[C@H](CO)O[C@@H]1O`, the AC50 result was “inactive”.

Take `CCc1ccc(-c2cc(C(=O)NCc3ccco3)c3ccccc3n2)s1`: the AC50 was 3.55 µM (active).

Regarding `CN1C(=O)/C(=N\OC(=O)c2cccc3ccccc23)c2ccccc21`, the AC50 is 7.08 µM (active).

As for `Cc1cccc(CNc2ccnc(-c3ccoc3)n2)c1`, the AC50 was 2 µM (active).

For the molecule `CN(Cc1ccco1)c1ncnc2ccc(-c3ccccc3C(F)(F)F)cc12`, the AC50 is 5.01 µM (active).

Take `CCC[C@H]1C[C@H](C(=O)N[C@H]([C@@H]2O[C@H](SC)[C@@H](O)[C@H](O)[C@@H]2O)[C@H](C)O)N(C)C1`: the AC50 result is “inactive”.

Take `OCCCNCc1ccccn1`: the activity, negative = inhibition is -20% [at 2.29 µM] (inactive).

`Cc1ccc(-n2c(SCc3ccc([N+](=O)[O-])cc3)nc3ccccc3c2=O)cc1`: the AC50 entry is “inactive”.

Regarding `NS(=O)(=O)c1cccc2c1c([N+](=O)[O-])cc1nc(O)c(O)nc12`, the AC50 result was “inactive”.

Turning to `CCN(C(=S)Nc1ccccc1F)C1CCCCC1`, the AC50 was 15.8 µM (active).

With `CCC(=O)c1ccc2c(c1)N(CCCN(C)C)c1ccccc1S2`, the AC50 is 0.631 µM (active).

For the molecule `Cc1n[nH]c(C)c1S(=O)(=O)N1CCC(C(=O)O)CC1`, the AC50 result was “inactive”.

On to `C[N+]1(C)C[C@@H](O)C[C@@H]1C(=O)[O-]`, for which the AC50 result is “inactive”.

Turning to `COc1cccc(-c2nc(CS(=O)(=O)CC(=O)NCCCOC(C)C)c(C)o2)c1`, the AC50 entry was “inactive”.

As for `O=S(=O)(c1ccccc1)c1cnn2c(C(F)(F)F)cc(-c3ccc(F)cc3)nc12`, the AC50 was 0.794 µM (active).

For `COc1ccc(C(C)(C)C)cc1NC(=O)c1cncc(Br)c1`, the AC50 was 1 µM (active).

On to `COc1ccc(/C=N/n2c(C)nnc2C)c(OC)c1`, for which the AC50 was 14.1 µM (active).

Turning to `O=C(Nc1cccc(Cl)c1Cl)c1snnc1-c1ccccc1`, the AC50 was 1.26 µM (active).

(Values after PubChem BioAssay AID1851 (National Center for Advancing Translational Sciences (NCATS), 2009).)
